Assay results from PubChem BioAssay (NCI).
The panel holds about 79,000 compounds, 15% with a hit somewhere; the sample as a whole holds those more often. Unmarked numbers belong to inactive results. The source made the active and inactive calls. Cut-off read from the data, not from the text of the source: active = growth inhibition above about 70%; inactive = the rest.

Key:
[1] = NCI Yeast Anticancer Drug Screen. Data for the rad50 strain (AID 155);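 note: 0% = growth of vehicle-only cultures of the same strain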; conditions: S. cerevisiae rad50 strain growth inhibition, hits give high values
Summary of the method: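 Relative growth inhibition (compound vs vehicle) was measured in yeast with a defined repair-gene alteration.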

[2] = NCI Yeast Anticancer Drug Screen. Data for the mec2-1 strain (AID 157); conditions: S. cerevisiae mec2-1 strain, hits give high values
Summary of the method: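 mec2-1 yeast strain, carrying an alteration in DNA damage repair or cell cycle control, was exposed to compounds; growth inhibition was measured relative to vehicle-treated controls.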

[3] = NCI Yeast Anticancer Drug Screen. Data for the sgs1 mgt1 strain (AID 161);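 note: 0% = growth of cultures given vehicle only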; conditions: S. cerevisiae sgs1 mgt1 strain, hits give high values
Summary of the method: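 Yeast cells carrying a defined DNA-repair defect were exposed to test compounds. Growth inhibition was measured relative to vehicle-treated controls.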

[4] = NCI Yeast Anticancer Drug Screen. Data for the cln2 rad14 strain (AID 165);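 note: 0% = growth equal to vehicle treated cultures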; conditions: S. cerevisiae cln2 rad14 strain, hits give high values
Summary of the method: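 Yeast carrying cln2 and rad14 alterations (cell cycle control and DNA damage repair) were exposed to compounds. Growth inhibition was measured against vehicle-treated controls.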

[5] = NCI Yeast Anticancer Drug Screen. Data for the bub3 strain (AID 167); conditions: S. cerevisiae bub3 mutant strain, hits give high values
Summary of the method: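 Screening used yeast with an engineered genetic alteration affecting cell cycle control. Compound-exposed cultures were compared with vehicle cultures, and reduced growth was taken as inhibition.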

[6] = NCI Yeast Anticancer Drug Screen. Data for the mlh1 rad18 strain (AID 175); conditions: S. cerevisiae mlh1 rad18 strain growth inhibition, hits give high values
Summary of the method: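 Growth inhibition of the yeast strain was measured after compound exposure and expressed relative to vehicle-treated controls. The strain carries defined defects in DNA damage repair.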

[7] = at 5.0 µM (retest, dose inferred, filed as 0.5)
[8] = at 50.0 µM (retest, dose inferred, filed as 5.0)

Compound	growth inhibition [1, 7]	growth inhibition [1, 8]	growth inhibition ([1]; at 50.0 µM)	growth inhibition [2, 7]	growth inhibition [2, 8]	growth inhibition ([2]; at 50.0 µM)	growth inhibition [3, 7]	growth inhibition [3, 8]	growth inhibition ([3]; at 50.0 µM)	growth inhibition [4, 7]	growth inhibition [4, 8]	growth inhibition ([4]; at 50.0 µM)	growth inhibition [5, 7]	growth inhibition [5, 8]	growth inhibition ([5]; at 50.0 µM)	growth inhibition [6, 7]	growth inhibition [6, 8]	growth inhibition ([6]; at 50.0 µM)
CCCCCC(CO)C(O)(C(F)(F)F)C(F)(F)F (stereo not given)	-23%	-5%	44.8%	-26%	7%	33.9%	1%	9%	65.4%	3%	15%	47.4%	0%	11%	-30.4%	-26%	-1%	49.1%
CCc1ccc(-c2ccccc2)cc1	1%	1%	9.45%	-1%	6%	-2.95%	-1%	-2%	-3.9%	-7%	6%	76.9% (active)	9%	10%	9.05%	0%	4%	8.75%
O=C1/C(=C/O)CCc2c1ccc1ccccc21	15%	98% (active)	98.4% (active)	9%	99% (active)	99% (active)	-9%	98% (active)	99.1% (active)	6%	99% (active)	97.7% (active)	10%	98% (active)	98.9% (active)	17%	98% (active)	96.2% (active)
CCCN=Cc1cnc(C#N)c(N)n1	4%	4%	19%	4%	0%	-3.9%	-1%	4%	4.6%	1%	1%	71.5% (active)	-2%	-1%	17.3%	11%	2%	32.5%
CN(Cc1ccccc1)c1nc(=[N+](C)C)ss1	5%	-1%	4.35%	-5%	-1%	8.8%	11%	8%	26.3%	17%	15%	-30.9%	14%	11%	12.2%	10%	16%	33.4%
O=C1C=CC(=O)N1C1CCCCC1	93% (active)	99% (active)	99.6% (active)	60%	100% (active)	99.7% (active)	95% (active)	99% (active)	99.5% (active)	30%	99% (active)	99.8% (active)	90% (active)	99% (active)	99.7% (active)	98% (active)	99% (active)	99.6% (active)
NC(=O)/C=C/C(=O)c1c(Cl)cccc1Cl	97% (active)	100% (active)	91.1% (active)	99% (active)	100% (active)	92% (active)	99% (active)	100% (active)	91.7% (active)	46%	98% (active)	90.3% (active)	99% (active)	100% (active)	88.3% (active)	100% (active)	100% (active)	91% (active)
CC(=O)N=C1N(/C=C2\C(=O)Oc3ccccc3C2=O)C(=O)/C(=C/c2ccco2)N1C	-12%	84% (active)	97.6% (active)	3%	74% (active)	97.1% (active)	-6%	65%	96.2% (active)	-7%	24%	91% (active)	-22%	76% (active)	97.7% (active)	-17%	61%	98.7% (active)
COc1ccc(C(=O)CC2(O)C(=O)N(C)c3c(Cl)cc(Cl)cc32)cc1 (stereo not given)	-1%	61%	67.6%	3%	56%	67.3%	4%	63%	61.2%	-2%	66%	62%	-2%	65%	69%	-2%	64%	87.2% (active)
COc1ccc(CN=C(N)N)c2ccccc12	5%	7%	-29.9%	2%	5%	-24.4%	-6%	-1%	-15.7%	31%	31%	-3%	-22%	-23%	-32.5%	13%	10%	-5.45%
